Source: PubChem BioAssay AID624453 (National Center for Advancing Translational Sciences (NCATS), 2012)
Activity calls are given as the source filed them. Calls follow the shape of the dose curve; as a rule, active = well fitted curve in the direction sought with a large enough effect; inactive = no such curve, though single readings can be large or run the other way.

target: D(2) dopamine receptor (Homo sapiens) (UniProt P14416); assay: HTS Assay for Allosteric Antagonists of the Human D2 Dopamine Receptor: Hit Validation in primary assay; details: HEK293 TREx D2, calcium flux, dopamine EC80 antagonism; series mostly up to 41.8 µM; activity change, negative = inhibition: at the top concentration
Sequence (P14416 whole entry, looked up): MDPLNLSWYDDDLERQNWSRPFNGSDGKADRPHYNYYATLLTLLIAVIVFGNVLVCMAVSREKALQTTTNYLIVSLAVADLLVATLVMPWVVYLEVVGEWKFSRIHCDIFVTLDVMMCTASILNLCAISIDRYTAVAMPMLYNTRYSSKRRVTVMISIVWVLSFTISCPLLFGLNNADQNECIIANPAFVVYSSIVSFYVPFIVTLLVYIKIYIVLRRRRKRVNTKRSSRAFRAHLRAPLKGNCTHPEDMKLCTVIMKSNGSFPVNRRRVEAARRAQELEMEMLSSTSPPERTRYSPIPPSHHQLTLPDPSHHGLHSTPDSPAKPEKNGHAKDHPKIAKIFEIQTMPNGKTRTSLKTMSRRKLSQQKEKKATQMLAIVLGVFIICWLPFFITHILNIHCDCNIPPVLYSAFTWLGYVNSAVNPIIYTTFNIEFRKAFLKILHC
Description: Dopamine receptors (DARs) are involved in the etiology and/or therapy of a number of neuropsychiatric and endocrine disorders. For instance, all receptor-based antiparkinsonian drugs work via stimulating the D2 DAR subtype whereas all FDA-approved antipsychotic agents are antagonists of this receptor. […] There are three different types of allosteric modulators that we are seeking, two of which will stimulate or augment receptor signaling, allosteric agonists and potentiators, while the third, allosteric antagonists, will attenuate receptor signaling. The present primary screening assay measures compound antagonism after an EC80 addition of dopamine by tracking calcium flux in a […], inducible Hek293 Trex D2 cell line. NIH Chemical Genomics Center [NCGC] NIH Molecular Libraries Probe Centers Network [MLPCN] MLPCN Grant: NS064831 Assay Submitter (PI): David Sibley
Freshly passaged cells are plated in 1536 well black, clear bottom plates at a density of 4000 cells/well in 3 ul of complete media containing 1x tetracycline inducer. After an overnight incubation at 30 C in 5% CO2, cells are loaded with 2 ul of the no wash Calcium Assay Kit (ABD Bioquest) and incubated at room temperature for 30 to 90 minutes before it's read.

SMILES | activity change, negative = inhibition
CN1C2CC(OC(=O)C(CO)c3ccccc3)CC1C(O)C2 (stereo not given) | 2.83% (inactive)
NNCc1ccccc1 | 20.8% (inactive)
CCN1C[C@@]2(C)CC[C@@H](OC)[C@@]34C2C(O)[C@@]2(OCO[C@]25CC(OC)C2C[C@@]3(O)C5C2O)C14 (stereo not given in full) | 16.4% (inactive)
CC(N)C(O)c1ccc(O)c(O)c1 (stereo not given) | 97.2% (inactive)
CC1C(=O)OC2O[C@]3(C)CC[C@H]4C(C)CCC1[C@]24OO3 (stereo not given in full) | 21.1% (inactive)
